Test results from the supplement of paper PMC10127200.
Where a name gives a salt, the structure may show the parent alone.

How the values were obtained:
Assay in all cases: Euclidean distance of Cell Painting phenotypic profile (signed KS, 77 features) to DMSO centroid (dimensionless distance); 5 or 10 uM (library dependent); higher = stronger phenotypic change vs DMSO (phenoactivity)
Settings in all cases: 48 h
786-O = test system: 786-O
Method in brief: (§1)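 Five cancer lines and a healthy fibroblast line received library compounds at 10 or 5 uM (library-dependent, 0.1% DMSO final) for 48 h. Stained cells were imaged confocally at 20X (9 fields/well). Harmony extracted 77 features, each scored as a signed Kolmogorov-Smirnov statistic against same-plate vehicle wells. Profiles were plate-position corrected, correlation-weighted and replicate-averaged at the top dose. Phenoactivity is the Euclidean distance from each profile to the median vehicle profile.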

A549 = test system: A549
Method in brief: as §1

DU145 = test system: DU145
Method in brief: as §1

FB = test system: FB
Method in brief: as §1

HEPG2 = test system: HEPG2
Method in brief: as §1

OVCAR4 = test system: OVCAR4
Method in brief: as §1

Row | Compound | Euclidean distance (786-O) | Euclidean distance (A549) | Euclidean distance (DU145) | Euclidean distance (FB) | Euclidean distance (HEPG2) | Euclidean distance (OVCAR4)
1 | COc1cc(-c2ncn(/C=C\C(=O)OC(C)C)n2)cc(C(F)(F)F)c1 | 3.51 | 3.05 | 3.45 | 3.74 | 2.56 | 4.53
2 | CN1CCN2c3ncccc3Cc3ccccc3C2C1 (centres undefined) [Mirtazapine] | 0.981 | 0.95 | 0.897 | 0.869 | 0.332 | 1.12
3 | COc1ccc(-c2ccc3c(N4CCOCC4)nc(N4C[C@@H](C)O[C@@H](C)C4)nc3n2)cc1CO | 1.93 | 2.15 | 1.96 | 3.61 | 2 | 2.43
4 | N[C@@H]1CCCC[C@H]1N.O=C([O-])C(=O)[O-].[Pt+2] [Eloxatin] | 3.84 | 3.01 | 1.15 | 3.29 | 2.14 | 3.55
5 | CC(C)c1cc(C(C)C)c(CC(=O)NS(=O)(=O)Oc2c(C(C)C)cccc2C(C)C)c(C(C)C)c1 [Avasimibe] | 4.24 | 1.79 | 0.813 | 0.86 | 0.752 | 0.819
6 | CCCCOc1cc(C(=O)OCCN(CC)CC)ccc1N [Oxybuprocaine HCl] | 1.13 | 0.889 | 1.18 | 0.902 | 0.935 | 1.1
7 | Cc1c(N)c(=O)n(-c2ccccc2)n1C [4-Aminoantipyrine] | 1.29 | 0.968 | 1.5 | 0.907 | 0.845 | 1.32
8 | C[C@]1(O)C[C@@H](c2nc(-c3ccc4ccc(-c5ccccc5)nc4c3)c3c(N)nccn32)C1 [OSI-906 (Linsitinib)] | 1.12 | 1.34 | 0.877 | 1.19 | 1.12 | 1.27
9 | N[C@H](Cc1ccccc1)C(=O)O [D-Phenylalanine] | 1.65 | 1.05 | 0.814 | 0.864 | 0.733 | 0.852
10 | CC[C@]1(O)C[C@H]2CN(CCc3c([nH]c4ccccc34)[C@@](C(=O)OC)(c3cc4c(cc3OC)N(C=O)[C@H]3[C@@](O)(C(=O)OC)[C@H](OC(C)=O)[C@]5(CC)C=CCN6CC[C@]43[C@@H]65)C2)C1 [Vincristine] | 3.12 | 2.61 | 4.78 | 3.47 | 3.99 | 2.86
11 | Cc1ccccc1N1C(=O)c2cc(S(N)(=O)=O)c(Cl)cc2NC1C (centres undefined) [Metolazone] | 1.06 | 0.914 | 1.26 | 0.909 | 0.715 | 1.05
12 | CSCC1CN(/N=C/c2ccc([N+](=O)[O-])o2)C(=O)O1 (centres undefined) [Nifuratel] | 0.806 | 0.74 | 0.807 | 0.93 | 1.19 | 1.09
13 | COC(=O)c1ccc2c(C(=Nc3ccc(N(C)C(=O)CN4CCN(C)CC4)cc3)c3ccccc3)c(O)[nH]c2c1 [Nintedanib Ethanesulfonate Salt] | 3.68 | 3.84 | 2.5 | 4.88 | 3.9 | 4.19
14 | COc1cc2ncnc(Nc3ccc(O)c(Br)c3)c2cc1OC | 1.36 | 1.35 | 1.92 | 1.7 | 1.64 | 0.933
15 | CO[C@H]1/C=C\C=C(/C)C(=O)NC2=CC(=O)C(NCCN(C)C)=C(C[C@@H](C)C[C@H](OC)[C@H](O)[C@@H](C)/C=C(\C)[C@@H]1OC(N)=O)C2=O | 2.76 | 2.89 | 4.03 | 3.32 | 3.56 | 2.71
16 | O=c1c2ccccc2oc2ccccc12 [Xanthone] | 1 | 1.28 | 1.24 | 1.02 | 0.607 | 1.14
17 | O=S(=O)(O)CCS [Mesna] | 0.758 | 0.755 | 0.968 | 0.772 | 2.1 | 1.22
18 | N[C@@H](CC(=O)N1CCn2c(nnc2C(F)(F)F)C1)Cc1cc(F)c(F)cc1F [Sitagliptin phosphate monohydrate] | 0.554 | 0.819 | 1.11 | 0.644 | 0.395 | 0.956
19 | C[C@H]1C[C@H]2[C@@H]3CCC4=CC(=O)C=C[C@]4(C)[C@@]3(F)[C@@H](O)C[C@]2(C)[C@@]1(O)C(=O)CO [Betamethasone] | 1.28 | 2.01 | 2.37 | 1.68 | 0.663 | 2
20 | Cc1ccc(-c2c(-c3nn(C)c4ncnc(N5CC[C@H](N6CCCCC6)C5)c34)cnn2C)cc1 | 0.748 | 0.927 | 0.814 | 1.22 | 0.843 | 1.27
21 | CCCCOc1cc(C(=O)NCCN(CC)CC)c2ccccc2n1 [Cinchocaine] | 0.885 | 1.28 | 0.93 | 1.03 | 1.47 | 1.21
22 | O=C(O)CCC(=O)OC[C@@H](NC(=O)C(Cl)Cl)[C@H](O)c1ccc([N+](=O)[O-])cc1 [Chloramphenicol sodium succinate] | 1.83 | 1.28 | 0.814 | 0.919 | 0.53 | 1.07
23 | Cc1ccc(C(=O)c2cc(O)c(O)c([N+](=O)[O-])c2)cc1 [Tolcapone] | 0.991 | 1.18 | 1.08 | 0.848 | 0.591 | 1.5
24 | CC(N/C(=N\C#N)Nc1ccncc1)C(C)(C)C (centres undefined) [Pinacidil] | 1.01 | 0.907 | 2.42 | 1.15 | 0.55 | 1.54
